# Assay outcomes: PubChem, several laboratories
# Cdc25B block: inhibitors of human Cdc25B phosphatase | recombinant Cdc25B, OMFP fluorescence Ex485/Em525 | inhibition, %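 (compounds tested at 10 µM final in the well)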 | hit rate 0.1% among 65,000; in the data active = inhibition above about 50%
# HePTP inh: human HePTP phosphatase inhibition. recombinant HePTP phosphatase activity, OD absorbance. inhibition, % at 20 µM. AID 521. P35236. hit rate 0.64% among 110,000; in the data active = inhibition above about 50%
# MKP-1 inh: blocks human MKP-1 phosphatase activity. inhibition, %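 (compounds tested at a single concentration somewhere between 10 and 100 µM)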. hit rate 0.15% among 65,000. P28562. recombinant MKP-1, OMFP hydrolysis fluorescence. AID 374;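 active = inhibition above about 50%, limit read from the data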
# Target sequence (P28562 whole entry, looked up): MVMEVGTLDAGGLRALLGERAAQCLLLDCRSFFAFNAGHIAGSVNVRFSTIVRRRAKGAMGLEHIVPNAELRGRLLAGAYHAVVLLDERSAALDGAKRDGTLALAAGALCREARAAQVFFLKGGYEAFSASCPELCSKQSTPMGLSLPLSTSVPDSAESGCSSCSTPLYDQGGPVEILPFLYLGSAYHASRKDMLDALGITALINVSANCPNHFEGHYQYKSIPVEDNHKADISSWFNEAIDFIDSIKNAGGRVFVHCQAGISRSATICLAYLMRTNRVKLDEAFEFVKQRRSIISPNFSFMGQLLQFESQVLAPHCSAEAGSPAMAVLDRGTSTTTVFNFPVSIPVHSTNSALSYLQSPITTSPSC
# Hsp90 block: displaces geldanamycin probe from tumor Hsp90; hit rate 0.35% among 64,000; NCI-N417 lysate Hsp90, Cy3B-geldanamycin FP displacement; inhibition, % at 30 µM; P07900; AID 429;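 active = inhibition above 50%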
# BAP1 block: inhibitors of human BAP1 deubiquitinase. recombinant BAP1, Ub-AMC hydrolysis fluorescence kinetic; stronger effect = lower value. calls only at 20 µM. hit rate 0.48% among 72,000. AID 436;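 active = activity remaining at or below 50% of control, provided the compound also passes the data quality filters; inactive = the rest, including low values that fail the filters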
# A number is an active result; . = inactive; / = no result given. Sampled rows, rich in hits. Any-hit rate of the full collection: about 1.1%.
SMILES,Cdc25B block,HePTP inh,MKP-1 inh,Hsp90 block,BAP1 block
Cc1ccc(S(=O)(=O)Nc2ccc3oc(=O)sc3c2)c(C)c1,.,.,.,56,.
CC1(C)CC(NC(=O)c2cccc(Cl)c2)CC(C)(C)N1,/,102,/,/,/
C=CCc1cccc(/C=N/NC(=O)c2cc(C34CC5CC(CC(C5)C3)C4)[nH]n2)c1O,/,.,/,/,/
CCOC(=O)c1ccc2c(c1)C1C=CCC1C(c1cccc([N+](=O)[O-])c1)N2 (stereo unspecified),/,.,/,/,/
O=C1Nc2ccccc2C1=Cc1nc2ccccc2c(=O)n1-c1ccccc1[N+](=O)[O-],/,.,/,/,/
CCOc1ccc2nc(SCC(=O)Nc3ccc(C)cc3)sc2c1,/,.,/,/,/
CC(C)CC(=O)NC(NC(=S)Nc1cccc(Cl)c1)C(Cl)(Cl)Cl (stereo unspecified),/,.,/,/,/
CNc1ccc2c(O)cc(S(=O)(=O)O)cc2c1,/,54.4,/,/,/
Cc1cccc(C(=O)NN2CCN(C)CC2)c1,/,.,/,/,/
COc1ccc(N/C=C(/C2=CC(=O)C=CC2=O)[N+](=O)[O-])cc1,/,58.1,/,/,/
Cc1cc(NC(=O)c2ccc(-c3ccc(Cl)cc3)o2)ccc1NC(=O)c1ccco1,/,61,/,/,/
O=[N+]([O-])c1cccc(S(=O)(=O)NCc2ccncc2)c1,/,103,/,/,/
Cc1ccc(CN2CCN(/N=C/C=C\c3ccco3)CC2)cc1,/,102.8,/,/,/
O=C(O)CCN1C(=O)/C(=C/c2ccc(-c3ccccc3[N+](=O)[O-])o2)SC1=S,/,70,/,/,/
CCOC(=O)c1cnc(SC2CCc3ccccc3C2=O)nc1N (stereo unspecified),.,.,.,56,.
O=C(c1sc2ccccc2c1Cl)N1CCC(Cc2ccccc2)CC1,/,.,/,/,/
Cc1ccc(NC(=O)COC(=O)c2ccc3c(c2)NC(=O)C2CCCN32)cc1C (stereo unspecified),.,.,54.1,.,/
CCOC(=O)c1sc2nc(NC(=O)c3cccs3)sc2c1C,.,.,.,62.9,.
COC(=O)c1ccc(-c2ccc(C=C3C(=O)N(C)C(=O)N(C)C3=O)o2)cc1,/,.,/,/,/
O=C1/C(=C\c2cccc(O)c2)SC(=S)N1c1ccc(F)cc1,/,.,/,/,/
O=C(Nc1ccc2ccccc2c1)C1CC(=O)N(c2ccccc2)C1 (stereo unspecified),/,.,/,/,/
COc1cccc(C(=O)NCc2n[nH]c(=S)n2-c2cccc(Cl)c2)c1,/,/,/,/,.
COc1ccc(N2C(=O)NC(=O)/C(=C\c3ccc(C)cc3)C2=O)cc1,/,.,/,/,/
CCOc1ccc(N(CC(=O)Nc2ccc(C)cc2C)S(C)(=O)=O)cc1,/,.,/,/,/
COc1ccc(/C=C2/SC(=Nc3ccccc3)NC2=O)cc1O,/,.,/,/,/
SMILES,Cdc25B block,HePTP inh,MKP-1 inh,Hsp90 block,BAP1 block
COC(=O)c1c(C)oc2ccc(OC(=O)c3ccc(Br)cc3)cc12,/,103.5,/,/,/
COC(=O)c1cc(NC(=O)c2sc3cc(C)ccc3c2Cl)cc(C(=O)OC)c1,/,.,/,/,.
CCC1=NN2C(=N)/C(=C/c3ccc(OC(=O)c4ccc(F)cc4)c(OC)c3)C(=O)N=C2S1,/,.,/,/,/
CCN(CC)CCCC(C)Nc1cc(O)cc2cccnc12 (stereo unspecified),/,/,/,138,/
C=CCn1c(SCC(N)=O)nnc1-c1ccccc1O,.,.,.,.,.
CC1=NN(c2cccc(C(=O)O)c2)C(=O)/C1=C\c1ccc(-c2ccc(Cl)c(C(=O)O)c2)o1,/,100.6,/,/,/
CN(C)c1ccc(/C=C2/SC(N=Nc3c(O)[nH]c4ccccc34)=NC2=O)cc1,/,59,/,/,/
O=C1N=c2ccccc2=C1c1sc(=S)[nH]c1O,/,70,/,/,/
O=C1NC(=S)S/C1=C/c1ccc(Sc2ccccc2)o1,/,87,/,/,/
Nc1nonc1N1CCCCC1,.,.,.,72,.
COc1ccc(C(NC(=O)c2ccccc2)NC(=O)c2ccccc2)cc1OC,/,.,/,/,/
CC(NC(=O)c1ccc2c(c1)OCO2)C1CCCO1 (stereo unspecified),.,.,56.0,/,/
COc1cc(Br)c(/C=C2\C(=O)N(c3cccc(C(=O)O)c3)N=C2C)cc1OC,/,77.2,/,/,/
O=S(=O)(c1cccc(-c2nnc(-c3ccc(Br)cc3)o2)c1)N1CCCCCC1,.,.,.,/,/
Cc1ccccc1-n1c(N)c(C#N)c2nc3ccccc3nc21,/,.,/,/,/
CC(=O)c1cccc(-c2ccc(/C=C3\C(=O)NC(=O)C(C#N)=C3C)o2)c1,/,72,/,/,/
O=C1C(Cl)=C/C(=N\S(=O)(=O)c2ccc(Cl)cc2)C(Cl)=C1Cl,/,.,/,/,/
COC(=O)C1=C(C)NC(=O)/C1=C\c1ccc(Br)cc1,/,67,/,/,/
CCOc1cc(/C=N/N=C2\NC(=O)C(CC(=O)O)S2)ccc1O (stereo unspecified),/,.,/,/,/
Cn1c(CSc2nnc(SCc3ccccc3)s2)nc2ccccc21,74,.,.,.,.
CCOC(=O)c1ccccc1NC(=O)CN(c1ccc(C)cc1)S(=O)(=O)c1ccc(SC)cc1,/,.,/,/,/
CCCCNCCCCCOc1c(C)cc(C)cc1C,/,.,/,/,/
CCOC(=O)c1ccccc1NC(=O)CN(c1ccc(OC)cc1)S(=O)(=O)c1ccc(C)cc1,/,.,/,/,/
O=c1[nH]c2ccccc2c2ccccc12,/,/,/,.,.
S=C1NC(=S)/C(=C\c2ccc(-c3ccc(Br)cc3)o2)S1,/,93,/,/,/
SMILES,Cdc25B block,HePTP inh,MKP-1 inh,Hsp90 block,BAP1 block
CCOc1ccccc1N1CCN(C(=O)c2cccc(F)c2)CC1,/,103,/,/,/
Cn1cccc1/C=C1/C(=O)NC(=S)N(c2cccc(Cl)c2)C1=O,/,101,/,/,/
Cc1cccc2cc(CN(Cc3ccc(F)cc3)Cc3nnnn3C3CCCC3)c(=O)[nH]c12,.,.,.,.,.
Cc1onc(-c2ccccc2Cl)c1C(=O)Nc1ccc(-n2nncc2C(C)(C)C)cc1,66,.,.,.,.
O=C(NCCCn1ccnc1)C(O)(c1ccccc1)c1ccccc1,/,56,/,/,/
Cc1cccc(C(C)C)c1NC(=O)COc1ccc([N+](=O)[O-])cc1,/,.,/,/,/
COc1ccc(OC)c(/C=N/c2oc(-c3ccco3)c(-c3ccco3)c2C#N)c1,.,.,.,55,.
COC(=O)c1sc(NC(=O)c2sc3cc(C)ccc3c2Cl)c(C#N)c1C,/,103,/,/,/
O=C(Nc1nc(-c2ccccn2)cs1)C1COc2ccccc2O1 (stereo unspecified),.,.,.,.,.
CC(=O)c1cccc(NS(=O)(=O)c2cc(Cl)ccc2Cl)c1,/,.,/,/,/
COC(=O)c1ccc(C(=O)Nc2cc(Cl)ccc2Cl)cc1NC(=O)C(C)Oc1ccccc1 (stereo unspecified),/,66,/,/,/
O=C(O)c1ccc2c(c1)C1C=CCC1C(c1cccc([N+](=O)[O-])c1)N2 (stereo unspecified),/,102,/,/,/
Cc1onc(-c2ccccc2)c1C(=O)N1CCN(c2ccc([N+](=O)[O-])cc2)CC1,/,.,/,/,/
C=CCN1C(=O)/C(=C\c2ccc(-c3ccccc3[N+](=O)[O-])o2)C(=O)NC1=S,/,.,/,/,/
Cc1ccc(OCC(=O)NNC(=O)c2ccccc2C)c(C)c1,/,.,/,/,/
Cc1ccc(C(C)C)c(OC(=O)/C=C/c2ccc([N+](=O)[O-])s2)c1,/,.,/,/,/
O=C1NC(=S)NC(=O)C1=Cc1cc(Cl)c(OCc2ccc(C(=O)O)cc2)c(Cl)c1,/,104,/,/,/
CCN(CC)c1ccc(NC(=O)/C=C\c2ccccc2Cl)cc1,/,104,/,/,/
Cn1ccnc1SCC(=O)Nc1ccc2c(c1)COC2=O,.,.,.,.,/
CCn1c(SCC(=O)c2ccc(O)c(O)c2)nnc1-c1ccccc1OC,.,.,.,67.1,.
Cc1ccc2c(c1)C(=Cc1nc3ccccc3c(=O)n1-c1ccccc1[N+](=O)[O-])C(=O)N2,/,103.9,/,/,/
Oc1ccc(C2CNCc3sccc32)cc1O (stereo unspecified),/,/,/,58,.
